The source of these data is PubChem BioAssay AID493169 (National Center for Advancing Translational Sciences (NCATS), 2011).

SMILES strings stand for the structures. Results filed as inconclusive are left out. A call without a number means that no potency is given here. Activity calls are given as the source filed them. Calls follow the shape of the dose curve; as a rule, active = well fitted inhibition curve with a large enough effect; inconclusive = small, poorly fitted or top-dose-only effect; inactive = flat fitted curve, though single readings scatter.
Potency is read from the fitted curve at half-maximal effect.

This assay is described as follows: CHOP2 Reporter Counterscreen Assay for Inhibitors of Ubiquitin-specific Protease USP2a.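 Also: activated enterokinase alone at 50 pM in a cell-free format rather than USP2a or CHOP2; nearly all actives have a fitted effect of over 55% in size.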 Conditions: purified enterokinase, fluorogenic substrate, 485/531 nm; series mostly up to 38.3 µM. The procedure, abridged: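 Cell-free counterscreen with pre-activated enterokinase alone (50 pM final) in 20mM Tris-HCl pH 8.0, 2mM CaCl2, 2mM beta-mercaptoethanol, 0.05% CHAPS; compound preincubation 30 min RT, reporter substrate 25nM final, fluorescence read after 10 min (Ex 485/Em 531).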
Background: The purpose of a counterscreen is to sort out artefacts and off-target activity.
On to `Nn1c(Nc2ccccc2)nc2ccccc2c1=O`, for which the Potency result is “inactive”.

For `COc1ccc(-n2c(O)c(/C=N/n3cnnc3)c3ccccc3c2=O)cc1`, the Potency entry was “inactive”.

On to `CCOC(=O)COc1ccccc1/C=N/O`, for which the Potency entry is “inactive”.

Regarding `CCCn1c(C)cc(C)c(C#N)c1=O`, the Potency entry was “inactive”.

For `CN(c1ccccc1)S(=O)(=O)c1ccc(Cl)c(C(=O)NCCc2c[nH]c3ccccc23)c1`, the Potency entry was “inactive”.

`Cc1ccc(S(=O)(=O)N2[C@@H](c3ccccc3F)C(C(=O)O)=CC[C@H]2c2ccc(Cl)c(Cl)c2)cc1`: the Potency result was “inactive”.

For `CCn1c(CN2CCOCC2)nnc1SCC(=O)Nc1ccc(C(C)=O)cc1`, the Potency entry was “inactive”.

On to `Nc1c(C(=O)NCC2CCCO2)sc2nc3c(c(-c4ccco4)c12)CC/C3=C\c1ccco1` (stereo not given), for which the Potency was 3.16 µM (active).

On to `Cc1cc(C)cc(NC(=O)CSc2nc3c(c(=O)[nH]2)CN(Cc2ccc(F)cc2)CC3)c1`, for which the Potency result was “inactive”.

In the case of `COc1ccccc1-c1nnc(SCC(=O)Nc2nc(-c3ccccc3)cs2)n1C`, the Potency entry was “inactive”.

For the molecule `O=C(NCCN1C(=O)CSC1=O)C1CC(=O)N(c2ccccc2)C1` (stereo not given), the Potency entry was “inactive”.

Turning to `C=CCn1c(NCc2cc(C)ccc2O)nc2ccccc21`, the Potency entry was “inactive”.

Consider `Cc1ccc(Nc2cc(C)nc(NCc3ccccc3)n2)cc1`, for which the Potency result was “inactive”.

With `CCCCCCCCCCOC(=O)Cn1c(COc2cccc(C)c2)[n+](C)c2ccccc21`, the Potency is 10 µM (active).

With `CCOC(=O)c1c(NC(C)=O)sc2c1CCCNC2=O`, the Potency result was “inactive”.

`O=C(O)c1cc(N2N=C(C(F)(F)F)/C(=C/C=C/c3ccco3)C2=O)ccc1Cl`: the Potency was 3.98 µM (active).

With `CCOc1ccc(NC(=O)CSc2nnc(Cn3c(=O)sc4ccccc43)n2C)cc1`, the Potency entry was “inactive”.

Regarding `O=C(c1ccc([N+](=O)[O-])cc1)N(Cc1ccc(Cl)cc1)N1C(=O)CCCC1=O`, the Potency entry was “inactive”.

Regarding `COc1cc(C)ccc1OCCOc1cc(C)ccc1Cl`, the Potency result was “inactive”.

Regarding `Nc1cc(N)nc(SCC(=O)N2CCCCC2)n1`, the Potency result was “inactive”.

With `COc1cc(OC)cc(-c2c(C#Cc3ccsc3)c3cc(-c4ccc(OC)c(F)c4)ccc3n2C)c1`, the Potency entry is “inactive”.

`CCn1nnnc1SCC(=O)Nc1cccc(C)n1`: the Potency entry is “inactive”.

As for `COc1cc(/C=C/C(=O)OCC(=O)NC(=O)NCc2ccco2)ccc1OC(F)F`, the Potency result was “inactive”.

Turning to `CC(C)(C)C1CCC2(CC1)Nc1cccc3cccc(c13)N2`, the Potency entry was “inactive”.

As for `COc1cccc(C(=O)NCc2ccc3[nH]c(C)cc3c2)c1`, the Potency entry is “inactive”.

On to `O=c1oc2c(CN3CCCCC3)c(O)ccc2c2c1CCCCC2`, for which the Potency result was “inactive”.

Take `CCO[C@H]1OC(C(=O)N2CCCCCCC2)=C[C@@H](c2ccc(C(F)(F)F)cc2)[C@@H]1CCCO`: the Potency result is “inactive”.

On to `O=C(COc1ccccc1)Nc1nnc(-c2ccc(Cl)s2)o1`, for which the Potency entry is “inactive”.

On to `CCC(C)(C)n1nnnc1C(c1ccc(C)cc1)N1CCCC1` (stereo not given), for which the Potency result was “inactive”.

As to `COc1ccc(CC(NC(C)=O)C(=O)NC2CCN(c3nc(C)cc(C)c3C#N)CC2)c(OC)c1` (stereo not given), the Potency result was “inactive”.

Consider `CCNC(=S)N/N=C/c1cn(Cc2ccc(F)cc2)c2ccccc12`, for which the Potency entry is “inactive”.

Turning to `Cc1c(C(=O)NCc2c(F)cc(F)cc2F)oc2ccc(S(=O)(=O)N3CCOCC3)cc12`, the Potency entry was “inactive”.

`COCCn1c(CN(Cc2ccccc2)Cc2ccccc2)nc2c1c(=O)n(C)c(=O)n2C`: the Potency entry was “inactive”.

For `COc1cccc(N2CCN(C(=O)CN(C)S(=O)(=O)c3ccc4c(c3)CCC(=O)N4)CC2)c1`, the Potency result was “inactive”.

With `CNc1sc(C(=O)c2ccc(F)cc2)c(N)c1-c1nc2ccccc2s1`, the Potency entry is “inactive”.

For `Cc1ccc(C(=O)O/N=C/c2c(C(F)(F)F)nn(C)c2Sc2ccc(Cl)cc2)cc1`, the Potency result is “inactive”.

In the case of `CN1CCN(S(=O)(=O)c2ccc(N3CCN(S(=O)(=O)/C=C/c4ccccc4)CC3)nc2)CC1`, the Potency entry is “inactive”.

As for `Cc1ccc(C(=O)c2coc3c2C(=O)C(=O)c2ccccc2-3)cc1`, the Potency result is “inactive”.

For `CC1CCCC(NC(=O)C2N(CCCN3CCCC3)C(=O)C3C(C(=O)Nc4ccc(Cl)cc4)C4C=CC32O4)C1C` (stereo not given), the Potency result is “inactive”.

For the molecule `Cc1nn(C)cc1CNC(=O)c1ccc(Br)o1`, the Potency result is “inactive”.
